# Results filed as inconclusive are left out. A number with no mark means an inactive call. The source made the active and inactive calls. Calls come from the whole dose curve; as a rule, active = well fitted inhibition curve with a large enough effect; inconclusive = small, poorly fitted or top-dose-only effect; inactive = no such curve, though single readings can be large or run the other way.
# Biological target: Tumor susceptibility gene 101 protein (Homo sapiens) (UniProt Q99816)
# Test: qHTS Assay for Iinhibitors of HIV-1 Budding by Blocking the Interaction of PTAP/TSG101: Hit Validation (AID 651600); note: nearly all actives have a fitted effect of over 70% in size
# Details: PTAP peptide/TSG101 UEV interaction, biochemical assay; series mostly up to 57.5 µM; activity change, negative = inhibition: at the top concentration
# Procedure, shortened: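 Displacement of a FITC-labeled PTAP-motif peptide (50 nM) from the Tsg101 binding domain (10 uM) was monitored by fluorescence polarization after a 20 min room-temperature incubation.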
# % is set by controls: 0 for no effect and ±100 for the full control effect; potency is the fitted concentration of half-maximal effect.
# Chain of Tumor susceptibility gene 101 protein (Homo sapiens) (Q99816 whole entry, looked up): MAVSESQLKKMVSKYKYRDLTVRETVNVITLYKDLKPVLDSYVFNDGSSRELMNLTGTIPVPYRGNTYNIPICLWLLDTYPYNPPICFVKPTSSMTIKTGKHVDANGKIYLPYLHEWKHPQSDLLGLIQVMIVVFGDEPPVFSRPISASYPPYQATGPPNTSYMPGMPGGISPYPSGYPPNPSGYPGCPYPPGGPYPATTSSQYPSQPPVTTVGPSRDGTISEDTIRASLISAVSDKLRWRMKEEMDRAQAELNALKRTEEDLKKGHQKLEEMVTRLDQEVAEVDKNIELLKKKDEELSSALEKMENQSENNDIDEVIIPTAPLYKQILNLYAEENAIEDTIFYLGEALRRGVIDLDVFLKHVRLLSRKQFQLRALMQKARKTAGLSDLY
SMILES,Potency,"activity change, negative = inhibition"
CN1C(=O)NC(c2ccccc2[N+](=O)[O-])C2=C1CCCC2=O (stereo not given),16.3 µM (active),
C/C(N)=C(/C#N)C(=O)CSc1ncnc2ccccc12,,7.4%
CCC(=O)Oc1ccc2c(c1)O/C(=C\c1ccco1)C2=O,16.3 µM (active),
Cc1nc2nc(-c3cccs3)cn2nc1C,,-19%
N#CC(C(=O)NC1CC1)c1nc2ccccc2nc1N1CCCC1 (stereo not given),,12.8%
COc1ccc(C2C(C(=O)c3cccs3)=C(O)C(=O)N2c2nncs2)cc1 (stereo not given),20.6 µM (active),
Cc1c(C(=O)N(C)c2cccc(C(F)(F)F)c2)sc2nc3n(c(=O)c12)CCCCC3,,-0.14%
Clc1ccc(C2=CC(c3ccco3)n3ncnc3N2)cc1 (stereo not given),,-16.1%
Cn1c(=O)cc2c3c(c(N4CCCCC4)ccc31)C(=O)c1ccccc1-2,,-21.2%
O=C1Nc2ccc(Cl)cc2C12Nc1ccccc1-c1nnc(SCc3ccccc3F)nc1O2 (stereo not given),,-15.6%
Cc1ccc(NC(=O)/C(C#N)=C(\N)C(Cl)(Cl)Cl)nc1,18.3 µM (active),
CC(=O)Nc1ccc(S(=O)(=O)Nc2nc3n(n2)C(c2ccccc2)C=C(c2ccc(Cl)cc2)N3)cc1 (stereo not given),,0.553%
Cc1ccc(C2C=C(c3ccccc3)Nc3nc(NS(=O)(=O)c4ccccc4)nn32)cc1 (stereo not given),,0.587%
O=[N+]([O-])c1cc(Cl)cc(/C=N/n2cnnc2)c1O,,-1.41%
CN1c2ccc(C=O)c3c(C=O)ccc(c23)N(C)C1(C)C,,10.5%
CC(C)c1cc(=O)oc2c3c4c(cc12)CCCN4CCC3,5.17 µM (active),
O=C1/C(=N\S(=O)(=O)c2cccs2)C([n+]2cccc(Cc3ccccc3)c2)=C([O-])c2ccccc21,16.3 µM (active),
Nc1cnccc1C(=O)O,20.6 µM (active),
CCCCCOc1ccc(/C=c2\sc3nc(=O)c(-c4ccccc4)nn3c2=O)cc1OC,,-11.2%
Cc1ccc(NC(=S)Nc2ccc3nc(-c4ccccn4)c(-c4ccccn4)nc3c2)cc1C,,-14.8%

SMILES,Potency,"activity change, negative = inhibition"
CCOC(=O)Cn1c(=O)c(-c2cc(Br)ccc2N)nc2ccccc21,,9.69%
CC(OC(=O)c1c2c(nc3ccccc13)/C(=C\c1ccc3c(c1)OCO3)CCC2)C(=O)Nc1ccc(S(N)(=O)=O)cc1 (stereo not given),4.11 µM (active),
COc1ccc(OC)c(S(=O)(=O)Nc2cc3c(cc2C)n(C)c(=O)c(=O)n3C)c1,,-17.1%
O=C(NCc1ccco1)c1cccc2c1C(=O)c1ccc(N3CCC(Cc4ccccc4)CC3)cc1S2(=O)=O,,-18.3%
S=C(Nc1ccc(N2CCOCC2)cc1)Nc1ccc2nc(-c3ccco3)c(-c3ccco3)nc2c1,32.6 µM (active),
Cc1cc[n+](-c2[nH]c(=O)sc2/C=N/NC([S-])=Nc2ccccc2)cc1,18.3 µM (active),
COc1ccc(-n2nc(C(=O)Nc3ccc(OC)c(OC)c3)c3c4ccccc4n(C)c3c2=O)cc1,,7.24%
Nc1c(C(=O)c2cccs2)sc2nsc(SCCN3CCCCC3)c12,14.6 µM (active),
CCc1c(C)sc(NC(=O)c2ccccc2[N+](=O)[O-])c1C(N)=O,,7.8%
CCCN1CCCc2cc(CN)ccc21,,-4.04%
Cc1ccc(N2C(=O)C3C(C(=O)c4ccccc4)=NN(c4ccccc4)C3C2=O)cc1 (stereo not given),,-20.4%
O=C(NCc1cccc(C(F)(F)F)c1)c1cccc2c1C(=O)c1ccc(N3CCC(Cc4ccccc4)CC3)cc1S2(=O)=O,14.6 µM (active),
COc1ccc(-c2onc3ccc(Br)cc23)cc1,,-8.81%
CCc1cc(C(=O)OC)c(NC(=O)CC2Nc3cc(C)c(C)cc3NC2=O)s1 (stereo not given),,5.17%
Fc1ccc(C2=CC(c3ccco3)n3ncnc3N2)cc1 (stereo not given),,-1.05%
COc1ccc(NC(=O)c2cccc(-c3ccc(O)cc3)c2)cn1,20.6 µM (active),
Cn1c2ccc(F)cc2c2nc3ccccc3nc21,,-28.8%
COc1ccc(OC)c2cc3ccccc3cc12,32.6 µM (active),
O=c1cc2oc3cc(O)c(O)cc3c(-c3ccccc3O)c-2cc1O,13 µM (active),
COc1cc(/C=c2\sc3nc(=O)c(-c4ccccc4)nn3c2=O)ccc1OCCC(C)C,,0.977%

# — PubChem BioAssay (NCATS)
